Several values for one entry are separate records, joined by “and”; a condition that tells them apart may be missing. Equal entries are not always repeated. Records with an inconclusive call do not appear.

The nature of the first experiment: qHTS Assay for Lipid Storage Modulators (AID 1519). To be noted: Drosophila S3 cells, BODIPY lipid droplet/cell ratio, laser cytometry; measured here: cell count channel max response; cells loaded with oleic acid. Put shortly:
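Cells seeded at 5,000 per well were treated with compounds over a concentration series and loaded with oleic acid (400 uM, as added). Lipid droplet fluorescence (488 nm excitation, 500-530 nm channel) was read by laser-scanning cytometry and normalized to 20 uM Triacsin C.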
Background: qHTS replaces the single test concentration by a dilution series.
As for `O=C(C1CCCCC1)N1CC(=O)N2CCc3ccccc3C2C1` (configuration not stated), the max response is -17.9%.
As to `C[C@](N)(Cc1ccc(O)c(O)c1)C(=O)O`, the max response is 48.1%.
In the case of `Cc1ccc(-c2cc(C(F)(F)F)nn2-c2ccc(S(N)(=O)=O)cc2)cc1`, the max response was determined as 18.8%.
For the compound `CCC1(C)CC(=O)NC1=O` (configuration not stated), the max response is 13.5% and 40.9%.
Same read-out and setting: the same measure for `CC(C)(Oc1ccc(C2CC2(Cl)Cl)cc1)C(=O)O` (configuration not stated): -18.9%; for `CCOC(=O)c1ncn2c1CN(C)C(=O)c1cc(F)ccc1-2`: 20.1%.
For the compound `CN1C(C(=O)Nc2ccccn2)=C(O)c2ccccc2S1(=O)=O`, the max response is -1.41%.
For the compound `OCCN(CCO)c1nc(N2CCCCC2)c2nc(N(CCO)CCO)nc(N3CCCCC3)c2n1`, the max response is -18.6%.
Still for that read-out and setting: the same measure for `Cc1cn([C@H]2C=C[C@@H](CO)O2)c(=O)[nH]c1=O`: -10.8%; for `Cc1ccc(C(=O)Nc2ccc(S(=O)(=O)O)c3cc(S(=O)(=O)O)cc(S(=O)(=O)O)c23)cc1NC(=O)c1cccc(NC(=O)Nc2cccc(C(=O)Nc3cc(C(=O)Nc4ccc(S(=O)(=O)O)c5cc(S(=O)(=O)O)cc(S(=O)(=O)O)c45)ccc3C)c2)c1`: -19.7% and 7.39%; for `Clc1ccc(C(c2ccccc2Cl)C(Cl)Cl)cc1` (configuration not stated): 11% and -19.2%.
As to `CC(COc1ccccc1)N(CCCl)Cc1ccccc1` (configuration not stated), the max response stood at 11.9%.
Same read-out and setting: under `Cn1c(=O)c2c(ncn2C)n(C)c1=O` stands 6.09% and -15.3%; under `Cc1ccccc1N1C(=O)c2cc(S(N)(=O)=O)c(Cl)cc2NC1C` (configuration not stated), 11.3% and 51.4%.
On the same count and under the same terms, under `O=c1c(-c2ccc(O)cc2)coc2cc(O)cc(O)c12` stands 15.5%.
On the same count and under the same terms, under `CCc1cccc2c3c([nH]c12)C(CC)(CC(=O)O)OCC3` (configuration not stated) stands 1.96% and -60.6%.

Still in this experiment, the particulars now being: Drosophila S3 cells, BODIPY lipid droplet/cell ratio, laser cytometry; measured here: lipid channel max response; cells loaded with oleic acid.
`O=C(C1CCCCC1)N1CC(=O)N2CCc3ccccc3C2C1` (configuration not stated): the max response is -16.6%.
Take `C[C@](N)(Cc1ccc(O)c(O)c1)C(=O)O`: the max response turned out to be 42%.
Still for that read-out and setting: under `Cc1ccc(-c2cc(C(F)(F)F)nn2-c2ccc(S(N)(=O)=O)cc2)cc1` stands 30%.
On the same count and under the same terms, under `CCC1(C)CC(=O)NC1=O` (configuration not stated) stands 22.9% and 41%.
Still for that read-out and setting: under `CC(C)(Oc1ccc(C2CC2(Cl)Cl)cc1)C(=O)O` (configuration not stated) stands -26.3%; under `CCOC(=O)c1ncn2c1CN(C)C(=O)c1cc(F)ccc1-2`, 21.2%; under `CN1C(C(=O)Nc2ccccn2)=C(O)c2ccccc2S1(=O)=O`, -3.03%.
For the compound `OCCN(CCO)c1nc(N2CCCCC2)c2nc(N(CCO)CCO)nc(N3CCCCC3)c2n1`, the max response was -17.7%.
On the same count and under the same terms, the same measure for `Cc1cn([C@H]2C=C[C@@H](CO)O2)c(=O)[nH]c1=O`: -8.91%; for `Cc1ccc(C(=O)Nc2ccc(S(=O)(=O)O)c3cc(S(=O)(=O)O)cc(S(=O)(=O)O)c23)cc1NC(=O)c1cccc(NC(=O)Nc2cccc(C(=O)Nc3cc(C(=O)Nc4ccc(S(=O)(=O)O)c5cc(S(=O)(=O)O)cc(S(=O)(=O)O)c45)ccc3C)c2)c1`: -18.9% and 17.7%; for `Clc1ccc(C(c2ccccc2Cl)C(Cl)Cl)cc1` (configuration not stated): 22.4% and -18.8%.
In the case of `CC(COc1ccccc1)N(CCCl)Cc1ccccc1` (configuration not stated), the max response came out at 23.2%.
Still for that read-out and setting: the same measure for `Cn1c(=O)c2c(ncn2C)n(C)c1=O`: 17.2% and -15.6%.
The same measure, in the same setting: the same measure for `Cc1ccccc1N1C(=O)c2cc(S(N)(=O)=O)c(Cl)cc2NC1C` (configuration not stated): 18.3% and 52%; for `O=c1c(-c2ccc(O)cc2)coc2cc(O)cc(O)c12`: 9.16%; for `CCc1cccc2c3c([nH]c12)C(CC)(CC(=O)O)OCC3` (configuration not stated): 5.72% and -61.2%.

The record behind these values is PubChem BioAssay (NCATS).
